The values that follow come from PubChem BioAssay (EPA / NIEHS).

Assay [1] in a line: ATG_NFI_CIS: Attagene CIS-FACTORIAL HepG2 Assay for human Nuclear Factor I (NFI) (AID 2282989). Particulars: HepG2 cis-regulatory reporter, NFI response element transcription; actives raise or lower the signal. The method, boiled down: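 Reporter transcription driven by endogenous transcription factors in HepG2 cells; 24 h treatment. Quantitation by labelled RT-PCR fragments on capillary electrophoresis, gain- or loss-of-signal relative to DMSO.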

In assay [2] the target is Myc proto-oncogene protein (Homo sapiens) (UniProt P01106). As to the kind of experiment: ATG_Myc_CIS: Attagene CIS-FACTORIAL HepG2 Assay for human Myelocytomatosis (Myc) Proto-Oncogene Transcription Factor (AID 2282990). Particulars: HepG2, Attagene cis-reporter transcription factor activity; actives raise or lower the signal. In a few lines:
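Fluorescence intensity of reporter-specific cDNA fragments, separated by capillary electrophoresis, gives the signal. Transfected HepG2 cells carrying cis-promoter reporter constructs are incubated with compound for 24 h; DMSO serves as baseline.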

The nature of assay [3]: ATG_NRF2_ARE_CIS: Attagene CIS-FACTORIAL HepG2 Assay for human Nuclear Factor Erythroid 2 Related Factor 2 (NFR2) response to Antioxidant Response Elements (ARE) (AID 2282992).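 As to AC50: reporter mRNA level measured by RT-PCR and capillary electrophoresis fluorescence.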 Particulars: HepG2 Attagene ARE/NRF2 reporter, transcription factor activity; actives raise or lower the signal. The method, boiled down: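 Endogenous transcription factor activity in human liver HepG2 cells is tracked via a cis-element-driven reporter within a multiplexed set. mRNA induction is read by RT-PCR and capillary electrophoresis after 24 h, with DMSO as baseline.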

A short description of assay [4]: ATG_Oct_MLP_CIS: Attagene CIS-FACTORIAL HepG2 Assay for human Octamer-Binding Transcription Factor (Oct) (AID 2282993). Particulars: HepG2 Attagene cis-factorial Oct reporter, mRNA; actives raise or lower the signal. In a few lines: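 Transfected HepG2 cells, 24 h treatment. Reporter mRNA quantified by RT-PCR–capillary electrophoresis; bidirectional fitting against DMSO.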

Assay [5] in a line: BSK_3C_TissueFactor: BioMAP Diversity Plus: 3C Assay for Tissue Factor Biomarker Activity (AID 2282997). The conditions noted are these: BioMAP 3C HUVEC, tissue factor biomarker readout; actives raise or lower the signal. In a few lines: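 Readout: Tissue Factor ELISA. Cells: human primary umbilical vein endothelium. Time: 24 h after dosing. Analysis: bidirectional fit, DMSO baseline.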

Assay [6] can be described thus: BSK_3C_uPAR: BioMAP Diversity Plus: 3C Assay for Urokinase-type plasminogen activator receptor (uPAR) Biomarker Activity (AID 2282998). The conditions noted are these: BioMAP 3C HUVEC, uPAR biomarker ELISA; actives raise or lower the signal. In a few lines: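 Readout: ELISA for surface uPAR. System: human umbilical vein endothelial primary cells, 24 h after chemical exposure. Analysis: bidirectional fit, DMSO baseline.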

Assay [7] can be described thus: BSK_3C_VCAM1: BioMAP Diversity Plus: 3C Assay for Vascular cell adhesion molecule 1 (VCAM1) Biomarker Activity (AID 2282999). Particulars: BioMAP 3C HUVEC, VCAM1 ELISA, cytokine-stimulated; actives raise or lower the signal. In a few lines: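 HUVEC primary cells, 24 h compound exposure; VCAM-1 by ELISA; gain/loss of signal fitted bidirectionally vs DMSO baseline.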
(ELISA stands for enzyme-linked immunosorbent assay.)

Assay [8] is described as follows: BSK_4H_Eotaxin3: BioMAP Diversity Plus: 4H Assay for Eotaxin 3 Biomarker Activity (AID 2283000).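 As to outcome: CCL26 protein level quantified by ELISA in parallel with SRB cytotoxicity check.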 The conditions noted are these: primary human endothelial cells (HUVEC); actives raise or lower the signal. The method, boiled down:
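HUVEC, 24 h post-dose, ELISA for Eotaxin-3/CCL26. Gain or loss of signal fitted bidirectionally vs DMSO baseline.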

Assay [9] deals with human Peroxisome Proliferator-activated Receptor alpha (PPARa), PPARA (gene 5465) (UniProt Q07869). The assay is described as follows: ATG_PPARa_TRANS: Attagene TRANS-FACTORIAL HepG2 Assay for human Peroxisome Proliferator-activated Receptor alpha (PPARa) (AID 2283001; active = hit-call score of the fitted dose curve at least 0.9, where 1 is the maximum). The method, boiled down:
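HepG2, transient MRTU transfection, 24 h treatment. RT-PCR → FAM labelling → capillary electrophoresis. Fit vs DMSO, positive direction.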

Read-out in assay [10]: Intercellular Adhesion Molecule 1 (ICAM1), ICAM1 (gene 3383)
As to the kind of experiment: BSK_3C_ICAM1: BioMAP Diversity Plus: 3C Assay for Intercellular Adhesion Molecule 1 (ICAM1) Biomarker Activity (AID 2283003). Particulars: primary human endothelial cells (HUVEC); actives raise or lower the signal. The method, boiled down: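 Chemicals are dosed onto primary human umbilical vein endothelium (3C system). After 24 h, ICAM-1 is measured by ELISA, and responses are fitted bidirectionally relative to DMSO.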

Assay [11] in a line: BSK_3C_Proliferation: Cell Proliferation Assessment in the BioMAP Diversity Plus: 3C Assay (AID 2283006).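 As to AC50: potency may reflect either rise or fall in cell number versus DMSO.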 The conditions noted are these: primary human endothelial cells (HUVEC). In a few lines:
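Cells (human umbilical vein endothelial, sub-confluent) receive test chemical; after 48 h they are fixed in 10% trichloroacetic acid, stained with 0.1% SRB and read at 560 nm. Activity is referenced to DMSO, fitting increases and decreases.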

In assay [12] the target is Nuclear receptor subfamily 1 group I member 2 (Homo sapiens) (UniProt O75469). The assay is described as follows: ATG_PXR_TRANS: Attagene TRANS-FACTORIAL HepG2 Assay for human Pregnane X Receptor (PXR) (AID 2283008; active = hit-call score of the fitted dose curve at least 0.9, where 1 is the maximum). In a few lines: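 HepG2 transfected (FuGene 6) with GAL4-UAS reporter units + PXR-Gal4 chimera; dosed 24 h. Total RNA → oligo(dT) RT → PCR → 6-FAM primer extension → HpaI cut → CE. Gain-of-signal vs DMSO.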
Sequence of Nuclear receptor subfamily 1 group I member 2 (Homo sapiens) (O75469 whole entry, looked up, the tested form may be a part): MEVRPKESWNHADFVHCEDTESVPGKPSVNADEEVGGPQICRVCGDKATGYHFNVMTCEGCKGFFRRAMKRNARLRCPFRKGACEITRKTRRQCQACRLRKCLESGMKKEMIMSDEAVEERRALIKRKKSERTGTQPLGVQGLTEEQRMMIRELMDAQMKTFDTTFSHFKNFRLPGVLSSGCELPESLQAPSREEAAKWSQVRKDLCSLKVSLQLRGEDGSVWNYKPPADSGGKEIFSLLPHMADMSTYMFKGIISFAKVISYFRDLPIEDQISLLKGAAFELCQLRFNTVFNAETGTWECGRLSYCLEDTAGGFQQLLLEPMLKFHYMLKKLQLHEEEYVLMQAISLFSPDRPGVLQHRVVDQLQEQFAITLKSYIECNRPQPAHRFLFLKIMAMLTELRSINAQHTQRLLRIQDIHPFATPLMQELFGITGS

The target in assay [13] is human Retinoic Acid Receptor gamma (RARg), RARG (gene 5916) (UniProt P13631). As to the kind of experiment: ATG_RARg_TRANS: Attagene TRANS-FACTORIAL HepG2 Assay for human Retinoic Acid Receptor gamma (RARg) (AID 2283009; active = hit-call score of the fitted dose curve at least 0.9, where 1 is the maximum). In a few lines:
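TRANS format measured activity of exogenous NR-GAL4 fusion (RARg) in transfected HepG2 liver cells after 24 h dosing. Induced reporter RNA was detected by RT-PCR/capillary electrophoresis fluorescence, analysed in the positive direction against DMSO.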

Assay [14] has as its target human RAR-related Orphan Receptor beta (RORb), RORB (gene 6096) (UniProt Q92753). As to the kind of experiment: ATG_RORb_TRANS: Attagene TRANS-FACTORIAL HepG2 Assay for human RAR-related Orphan Receptor beta (RORb) (AID 2283010; active = hit-call score of the fitted dose curve at least 0.9, where 1 is the maximum). The method, boiled down: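 Transfect HepG2 with multiple GAL4-UAS reporter transcription units; dose chemicals for 24 h; isolate RNA, reverse-transcribe and PCR-amplify reporter sequences; label, digest and resolve fragments by capillary electrophoresis; fit increases relative to DMSO.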

The target in assay [15] is Cellular tumor antigen p53 (Homo sapiens) (UniProt P04637). As to the kind of experiment: ATG_p53_CIS: Attagene CIS-FACTORIAL HepG2 Assay for human p53 Transcription Factor (AID 2282994). Particulars: HepG2 p53 cis-element reporter, Attagene mRNA; actives raise or lower the signal. The method, boiled down: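 Steps: transfect HepG2 with multiplexed cis reporter constructs; dose chemicals 24 h; extract RNA, reverse-transcribe, PCR-amplify reporter sequences; FAM-label, HpaI-digest, resolve fragments by CE. Activity fitted both directions relative to DMSO.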
Sequence of Cellular tumor antigen p53 (Homo sapiens) (P04637 whole entry, looked up, the tested form may be a part): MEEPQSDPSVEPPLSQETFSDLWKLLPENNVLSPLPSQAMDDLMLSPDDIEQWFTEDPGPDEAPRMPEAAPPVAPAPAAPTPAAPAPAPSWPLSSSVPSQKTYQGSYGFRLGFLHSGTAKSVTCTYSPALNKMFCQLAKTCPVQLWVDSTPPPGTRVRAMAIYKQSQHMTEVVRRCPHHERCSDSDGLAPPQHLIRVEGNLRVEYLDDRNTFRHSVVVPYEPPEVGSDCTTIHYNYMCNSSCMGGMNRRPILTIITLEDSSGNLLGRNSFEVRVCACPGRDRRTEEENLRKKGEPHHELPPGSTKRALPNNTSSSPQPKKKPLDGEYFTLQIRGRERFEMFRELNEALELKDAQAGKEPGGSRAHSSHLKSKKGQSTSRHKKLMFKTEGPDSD

Assay [16] has as its target Retinoic acid receptor alpha (Homo sapiens) (UniProt P10276). The assay is described as follows: ATG_RARa_TRANS: Attagene TRANS-FACTORIAL HepG2 Assay for human Retinoic Acid Receptor alpha (RARa) (AID 2283005; active = hit-call score of the fitted dose curve at least 0.9, where 1 is the maximum). In a few lines:
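HepG2 transiently transfected with multiplex GAL4-UAS reporter units including a human RARa–GAL4 chimera; 24 h compound exposure. Reporter mRNA quantified by RT-PCR, 6-FAM labeling and capillary electrophoresis; gain of signal versus DMSO.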

Assay [17] has as its target human Peroxisome Proliferator-activated Receptor delta (PPARd), PPARD (gene 5467) (UniProt Q03181). The assay is described as follows: ATG_PPARd_TRANS: Attagene TRANS-FACTORIAL HepG2 Assay for human Peroxisome Proliferator-activated Receptor delta (PPARd) (AID 2283002; active = hit-call score of the fitted dose curve at least 0.9, where 1 is the maximum). The method, boiled down:
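Fluorescence from capillary electrophoresis of labelled RT-PCR reporter fragments gives the signal; DMSO sets baseline. Cells: HepG2 transiently carrying GAL4-UAS reporter units plus chimeric nuclear receptor-Gal4 proteins, exposed to chemicals for 24 h.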

Assay [18] deals with human Retinoic Acid Receptor beta (RARb), RARB (gene 5915) (UniProt P10826). The assay is described as follows: ATG_RARb_TRANS: Attagene TRANS-FACTORIAL HepG2 Assay for human Retinoic Acid Receptor beta (AID 2283004; active = hit-call score of the fitted dose curve at least 0.9, where 1 is the maximum). The method, boiled down:
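HepG2 cells transiently transfected with multiplexed GAL4-UAS reporter units expressing chimeric NR–Gal4 fusions; 24 h compound exposure. Reporter mRNA quantified by RT-PCR, 6-FAM labelling, HpaI digestion and capillary electrophoresis; gain-of-signal fitted against DMSO baseline.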

For assay [19], the target named is Peroxisome proliferator-activated receptor gamma (Homo sapiens) (UniProt P37231). As to the kind of experiment: ATG_PPARg_TRANS: Attagene TRANS-FACTORIAL HepG2 Assay for human Peroxisome Proliferator-activated Receptor-gamma (PPARg) (AID 2283007; active = hit-call score of the fitted dose curve at least 0.9, where 1 is the maximum). The method, boiled down:
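Endpoint reflects upward reporter mRNA change versus DMSO controls. Setup: transiently transfected HepG2, GAL4-UAS reporters driven by chimeric NR-Gal4, 24 h incubation, RT-PCR with capillary electrophoresis read-out.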

SMILES strings stand for the structures. Values joined by “and” are separate entries in the source; they are usually repeats but may differ in a detail not shown here. Equal values may be shown once. Inconclusive results are not listed. Active and inactive are the calls of the source. The calls were made as follows, unless noted: active = hit-call score of the fitted dose curve at least 0.9, where 1 is the maximum; inactive = score below 0.9.

Sequence of Myc proto-oncogene protein (Homo sapiens) (P01106 whole entry, looked up, the tested form may be a part): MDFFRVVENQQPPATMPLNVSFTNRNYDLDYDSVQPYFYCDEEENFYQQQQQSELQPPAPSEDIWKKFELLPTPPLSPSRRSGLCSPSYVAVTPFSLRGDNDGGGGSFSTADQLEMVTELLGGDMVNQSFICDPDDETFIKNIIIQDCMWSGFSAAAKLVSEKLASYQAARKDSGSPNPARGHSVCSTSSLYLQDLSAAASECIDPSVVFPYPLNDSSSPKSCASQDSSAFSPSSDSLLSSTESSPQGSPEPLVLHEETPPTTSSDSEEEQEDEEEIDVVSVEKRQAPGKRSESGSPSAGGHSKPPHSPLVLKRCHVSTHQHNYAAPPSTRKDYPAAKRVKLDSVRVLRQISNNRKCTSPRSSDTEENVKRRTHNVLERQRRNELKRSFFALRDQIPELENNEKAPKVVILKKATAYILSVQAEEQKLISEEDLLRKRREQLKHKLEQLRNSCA
Sequence of Peroxisome proliferator-activated receptor gamma (Homo sapiens) (P37231 whole entry, looked up, the tested form may be a part): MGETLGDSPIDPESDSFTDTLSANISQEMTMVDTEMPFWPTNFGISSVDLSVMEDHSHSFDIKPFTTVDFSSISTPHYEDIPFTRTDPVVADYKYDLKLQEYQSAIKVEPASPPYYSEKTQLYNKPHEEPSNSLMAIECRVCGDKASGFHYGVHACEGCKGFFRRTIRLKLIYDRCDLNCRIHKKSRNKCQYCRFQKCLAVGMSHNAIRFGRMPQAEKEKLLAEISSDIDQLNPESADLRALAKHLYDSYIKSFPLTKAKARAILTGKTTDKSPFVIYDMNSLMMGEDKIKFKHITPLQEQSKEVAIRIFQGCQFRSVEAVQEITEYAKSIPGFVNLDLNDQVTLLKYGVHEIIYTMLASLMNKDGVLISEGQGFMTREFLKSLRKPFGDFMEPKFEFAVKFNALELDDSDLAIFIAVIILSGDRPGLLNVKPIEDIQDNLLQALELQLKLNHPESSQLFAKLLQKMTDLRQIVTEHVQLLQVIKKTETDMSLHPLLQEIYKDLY
Sequence of human Peroxisome Proliferator-activated Receptor delta (PPARd), PPARD (gene 5467) (Q03181 whole entry, looked up, the tested form may be a part): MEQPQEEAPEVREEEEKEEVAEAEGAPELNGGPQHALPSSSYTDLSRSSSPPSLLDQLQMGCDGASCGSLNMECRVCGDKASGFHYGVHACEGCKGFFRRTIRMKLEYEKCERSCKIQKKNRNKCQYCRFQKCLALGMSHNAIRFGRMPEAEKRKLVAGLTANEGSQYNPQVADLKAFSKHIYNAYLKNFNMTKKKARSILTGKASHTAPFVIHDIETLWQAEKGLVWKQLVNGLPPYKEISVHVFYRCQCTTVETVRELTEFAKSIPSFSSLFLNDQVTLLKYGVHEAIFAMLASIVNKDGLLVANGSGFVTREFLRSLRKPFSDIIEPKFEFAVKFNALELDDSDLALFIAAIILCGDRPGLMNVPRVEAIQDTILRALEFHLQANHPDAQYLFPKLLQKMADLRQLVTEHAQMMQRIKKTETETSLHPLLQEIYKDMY
Sequence of human Peroxisome Proliferator-activated Receptor alpha (PPARa), PPARA (gene 5465) (Q07869 whole entry, looked up): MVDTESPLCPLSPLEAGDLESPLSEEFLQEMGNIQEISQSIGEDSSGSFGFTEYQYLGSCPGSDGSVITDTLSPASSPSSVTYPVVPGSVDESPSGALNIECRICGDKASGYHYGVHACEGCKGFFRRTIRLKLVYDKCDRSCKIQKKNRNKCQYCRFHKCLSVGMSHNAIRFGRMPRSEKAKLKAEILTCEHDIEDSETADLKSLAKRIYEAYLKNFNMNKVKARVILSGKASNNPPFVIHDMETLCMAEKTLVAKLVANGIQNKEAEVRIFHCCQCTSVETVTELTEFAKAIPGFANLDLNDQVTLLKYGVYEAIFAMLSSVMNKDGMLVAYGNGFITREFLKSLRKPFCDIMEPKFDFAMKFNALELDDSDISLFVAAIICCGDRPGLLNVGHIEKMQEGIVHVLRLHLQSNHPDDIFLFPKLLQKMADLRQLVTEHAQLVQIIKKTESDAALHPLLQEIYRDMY
Sequence of human RAR-related Orphan Receptor beta (RORb), RORB (gene 6096) (Q92753 whole entry, looked up, the tested form may be a part): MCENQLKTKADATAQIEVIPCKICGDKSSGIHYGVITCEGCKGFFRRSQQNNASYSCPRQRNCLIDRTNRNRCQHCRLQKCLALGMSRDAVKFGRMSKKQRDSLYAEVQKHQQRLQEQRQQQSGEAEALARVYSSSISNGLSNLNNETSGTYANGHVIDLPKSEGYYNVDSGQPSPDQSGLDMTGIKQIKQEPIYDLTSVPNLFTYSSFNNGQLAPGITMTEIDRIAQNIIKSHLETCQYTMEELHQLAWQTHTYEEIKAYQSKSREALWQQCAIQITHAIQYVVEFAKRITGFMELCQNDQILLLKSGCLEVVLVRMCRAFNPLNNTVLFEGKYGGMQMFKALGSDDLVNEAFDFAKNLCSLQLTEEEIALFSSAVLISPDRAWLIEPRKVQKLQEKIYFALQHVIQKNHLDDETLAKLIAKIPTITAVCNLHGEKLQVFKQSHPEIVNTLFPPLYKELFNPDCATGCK
Sequence of human Retinoic Acid Receptor gamma (RARg), RARG (gene 5916) (P13631 whole entry, looked up, the tested form may be a part): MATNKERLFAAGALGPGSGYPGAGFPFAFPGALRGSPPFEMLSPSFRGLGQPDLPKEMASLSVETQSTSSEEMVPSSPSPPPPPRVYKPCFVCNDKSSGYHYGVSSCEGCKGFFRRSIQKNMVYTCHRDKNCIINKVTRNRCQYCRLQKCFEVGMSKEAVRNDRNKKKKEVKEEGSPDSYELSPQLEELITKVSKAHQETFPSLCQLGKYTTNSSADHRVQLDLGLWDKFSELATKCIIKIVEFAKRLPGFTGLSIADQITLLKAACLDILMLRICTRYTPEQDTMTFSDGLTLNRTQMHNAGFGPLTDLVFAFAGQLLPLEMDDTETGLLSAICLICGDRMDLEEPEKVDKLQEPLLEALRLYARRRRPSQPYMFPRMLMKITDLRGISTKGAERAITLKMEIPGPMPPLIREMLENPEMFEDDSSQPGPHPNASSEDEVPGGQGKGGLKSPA
Sequence of human Retinoic Acid Receptor beta (RARb), RARB (gene 5915) (P10826 whole entry, looked up, the tested form may be a part): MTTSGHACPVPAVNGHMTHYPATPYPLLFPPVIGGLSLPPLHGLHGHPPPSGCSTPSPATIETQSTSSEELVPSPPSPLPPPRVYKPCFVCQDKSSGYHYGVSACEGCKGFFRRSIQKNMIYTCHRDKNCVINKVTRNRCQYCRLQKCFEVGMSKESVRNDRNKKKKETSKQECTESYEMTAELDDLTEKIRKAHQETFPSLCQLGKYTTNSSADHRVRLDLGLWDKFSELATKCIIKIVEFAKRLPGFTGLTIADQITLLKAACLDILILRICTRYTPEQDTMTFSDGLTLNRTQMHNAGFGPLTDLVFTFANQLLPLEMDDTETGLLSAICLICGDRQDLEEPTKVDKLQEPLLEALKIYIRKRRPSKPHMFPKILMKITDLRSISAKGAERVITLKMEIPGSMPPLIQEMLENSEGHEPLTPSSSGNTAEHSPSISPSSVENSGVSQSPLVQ
Sequence of Retinoic acid receptor alpha (Homo sapiens) (P10276 whole entry, looked up, the tested form may be a part): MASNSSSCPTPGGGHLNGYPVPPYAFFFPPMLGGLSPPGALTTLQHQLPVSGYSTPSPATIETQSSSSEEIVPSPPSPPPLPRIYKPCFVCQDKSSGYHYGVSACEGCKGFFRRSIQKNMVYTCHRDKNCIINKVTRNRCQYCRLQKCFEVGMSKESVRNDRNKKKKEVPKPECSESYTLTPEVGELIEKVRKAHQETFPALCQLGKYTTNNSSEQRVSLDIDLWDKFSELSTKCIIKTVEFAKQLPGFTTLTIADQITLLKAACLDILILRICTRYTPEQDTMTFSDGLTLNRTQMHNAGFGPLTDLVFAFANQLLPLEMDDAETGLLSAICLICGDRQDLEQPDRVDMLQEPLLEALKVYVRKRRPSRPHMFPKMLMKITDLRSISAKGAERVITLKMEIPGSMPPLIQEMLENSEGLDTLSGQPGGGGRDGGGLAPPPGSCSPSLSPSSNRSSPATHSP

For `c1ccc2c(c1)ccc1cc3c(ccc4ccccc43)cc12`, the compound was called inactive in [1], in assay [2], in assay [4], in assay [6], in [7] and in assay [9]. Moreover, the outcome in assay [10], in [11], in assay [12], in assay [13] and in assay [14] was inactive. Also, the AC50 in assay [3] is 0.12 µM (active); in assay [5], 15 nM (active) and 41.3 nM (active); in assay [8], 15 nM (active) and 37.3 nM (active).

As for `O=CN1CCCCC1`, the result in assay [1], in [2], in [3], in [4], in assay [15] and in assay [16] was inactive.

Consider `CCCCCC(C)O` (stereo unspecified), for which the compound was called inactive in [1], in [2], in assay [3], in assay [4], in assay [17] and in [18]. In addition, the outcome in [14] was inactive.

On to `CCCCCCCC[N+](C)(CCCCCCCC)CCCCCCCC`, for which the compound was classed as inactive in assay [1], in assay [2], in [4], in assay [9], in assay [18] and in assay [16]. In [13], the compound was classed as inactive. For the same compound, the AC50 in assay [3] is 1.59 µM (active).

Take `CCOC(F)(F)C(F)(F)C(F)(F)C(F)(F)F`: the compound was classed as inactive in [1], in assay [2], in assay [3], in [4], in assay [17] and in assay [19]. Besides, the compound was classed as inactive in assay [12].

Take `CC1=CC[C@H](C(C)C)C=C1`: the call in [1], in assay [2], in assay [4] and in [15] was inactive. Further, the values for the AC50 in [3], in [19] and in assay [12] were 27.7 µM (active), 27.9 µM (active) and 0.822 µM (active), respectively.

Regarding `O=S(=O)(O)CC(O)CCl` (stereo unspecified), the compound was called inactive in [1], in [2], in assay [4], in [9], in [17] and in assay [12]. In addition, the AC50 in assay [3] is 30 µM (active); in assay [19], 26.4 µM (active).

As for `CC(C)=CCC/C(C)=C\C#N`, the compound was classed as inactive in [1], in assay [2], in [4], in assay [15], in assay [18] and in assay [19]. For the same compound, in [14], the compound was classed as inactive. Besides, the AC50 in [3] was 26.5 µM (active).

On to `COCc1c(C(C)C)nc(C(C)C)c(/C=C/[C@@H](O)C[C@@H](O)CC(=O)O)c1-c1ccc(F)cc1`, for which the result in assay [1], in assay [2], in [3], in assay [4], in assay [7] and in assay [9] was inactive. The compound was classed as inactive in assay [17] and in assay [10]. The AC50 was 5.66 µM (active) in [5]; 0.0342 µM (active) in assay [6]; 26.6 nM (active) in assay [8]; 0.039 µM (active) in assay [11]; 12.8 µM (active) in assay [19].

In the case of `COc1ccc2nc(N)sc2c1`, the compound was classed as inactive in [1], in assay [2], in assay [4], in [5], in assay [6] and in [7]. Moreover, the outcome in assay [8], in [9], in [10], in assay [11], in assay [19] and in assay [12] was inactive. The outcome in assay [13] and in [14] was inactive. The AC50 in assay [3] is 13.9 µM (active).

As to `Cc1ccc(N)c([N+](=O)[O-])c1`, the compound was classed as inactive in assay [1], in [2], in [3], in assay [4], in assay [9] and in [17]. The call in assay [19] and in [12] was inactive.

On to `Cc1ccc(OC(=O)CC(C)C)cc1`, for which the compound was called inactive in [1], in [2], in assay [3], in [4] and in assay [17].

For orientation: AC50 means the concentration at which the activity in the assay is half-maximal.
